The values that follow come from PubChem BioAssay (EPA / NIEHS).

As a reminder, the AC50 is the concentration at which the activity in the assay is half-maximal.

Experiment [1] addresses Metabotropic glutamate receptor 1 (Rattus norvegicus) (UniProt P23385). In words: NVS_GPCR_rmMGluR1: NovaScreen (NVS) G Protein-Coupled Receptor Assay for rat Glutamate Metabotropic Receptor 1 (MGluR1) (AID 2283305). The method, boiled down: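 Rat cerebellum membrane preparation, radioligand displacement binding read by filter-based scintillation counting 1 hour after dosing. Initial duplicate single-point screen at 25 uM, then concentration-response up to 50 uM; loss of signal versus DMSO baseline scored.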

For experiment [2], the target named is Adra2b (gene 24174) (UniProt P19328). Description: NVS_GPCR_rmAdra2B: NovaScreen (NVS) G Protein-Coupled Receptor Assay for hybird cells Adrenergic, Alpha 2B Receptor (Adra2B) (AID 2283306). The method, boiled down: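 Radioligand filter-binding assay on membrane proteins from neuroglioma/blastoma hybrid cells (rodent), 1 h after dosing; scintillation counting, loss of signal vs DMSO. Primary screen in duplicate at 25 uM, actives then run in concentration series.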

Experiment [3] has as its target rat Neurokinin-1 Receptor (NK1), Tacr1 (gene 24807) (UniProt P14600). In words: NVS_GPCR_rNK1: NovaScreen (NVS) G Protein-Coupled Receptor Assay for rat Neurokinin-1 Receptor (NK1) (AID 2283309). The essentials:
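Rat submaxillary gland membranes; radioligand displacement read by filter-based scintillation counting after 1 h. Primary screen in duplicate at 25 uM; actives retested in concentration series; loss of binding fitted versus DMSO.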

For experiment [4], the target named is rat Neurokinin-3 Receptor (NK3), Tacr3 (gene 24808) (UniProt P16177). Description: NVS_GPCR_rNK3: NovaScreen (NVS) G Protein-Coupled Receptor Assay for rat Neurokinin-3 Receptor (NK3) (AID 2283310). The essentials:
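Rat cortical membranes; radioligand binding with filtration and scintillation counting, 2 h after dosing. Primary screen in duplicate at 25 uM, then concentration-response up to 50 uM; loss of binding signal relative to DMSO.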

In experiment [5] the target is rat Opioid Receptor, Non-selective Sodium (Na+) Binding, Oprm1 (gene 25601) (UniProt P33535). Description: NVS_GPCR_rOpiate_NonSelectiveNa: NovaScreen (NVS) G Protein-Coupled Receptor Assay for rat Opioid Receptor, Non-selective Sodium (Na+) Binding (AID 2283311). The essentials: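 Rat forebrain membranes, radioligand displacement with filter scintillation counting, 1.5 h incubation. Screened in duplicate at 25 µM; hits then run in concentration-response up to 50 µM; loss of binding fitted versus DMSO.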

Experiment [6] deals with rat Somatostatin Receptor (SST), Sstr1 (gene 25033) (UniProt P28646). Description: NVS_GPCR_rSST: NovaScreen (NVS) G Protein-Coupled Receptor Assay for rat Somatostatin Receptor (SST) (AID 2283314). The method, boiled down:
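Rat forebrain membranes; radioligand displacement read by filter-based scintillation counting 1 h after dosing. Primary screen in duplicate at 25 uM. Actives (e.g., 30% inhibition) were rerun as concentration-response to 50 uM max and fitted against DMSO.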

For experiment [7], the target named is rat Neonicotinoid receptor (NNR), Chrna7 (gene 25302) (UniProt Q05941). In words: NVS_LGIC_rNNR_BungSens: NovaScreen (NVS) Ligand-Gated Ion Channel Assay for rat Neonicotinoid receptor (NNR) (AID 2283315). The essentials:
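Radioligand displacement binding on rat cortical membranes, 2.5 h incubation, filtration and scintillation counting. Loss of specific binding fitted relative to DMSO.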

The target in experiment [8] is rat Vasopressin 1 Receptor (V1), Avpr1a (gene 25107) (UniProt P30560). In words: NVS_GPCR_rV1: NovaScreen (NVS) G Protein-Coupled Receptor Assay for rat Vasopressin 1 Receptor (V1) (AID 2283316). The essentials:
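Radioligand binding on rat liver membranes, 1.5 h incubation, filter-based scintillation counting. Single 25 uM screen in duplicate; chemicals meeting threshold (e.g. 30% inhibition) run in concentration-response up to 50 uM.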

The target in experiment [9] is rat Opioid Receptor, Non-selective Binding, Oprm1 (gene 25601) (UniProt P33535). Description: NVS_GPCR_rOpiate_NonSelective: NovaScreen (NVS) G Protein-Coupled Receptor Assay for rat Opioid Receptor, Non-selective Binding (AID 2283318). The essentials: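 Rat forebrain membranes, cell-free radioligand binding with filter-based scintillation counting, read 1.5 h after dosing. Primary screen in duplicate at 25 uM; actives retested in concentration series. Loss of signal versus DMSO baseline scored.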

Experiment [10] concerns NCBI gene 24521. In words: NVS_IC_rKATPCh: NovaScreen (NVS) Ion Channel Assay for rat Potassium Channel, ATP-Sensitive (KATPCh) (AID 2283319). The essentials: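 Rat cortical membranes; radioligand binding at ATP-sensitive K channel site, filter-based scintillation counting 2 h after dosing. Single-point duplicate screen at 25 uM, hits rerun in concentration-response up to 50 uM; loss of signal versus DMSO.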

Experiment [11] in a line: NVS_IC_rCaDHPRCh_L: NovaScreen (NVS) Ion Channel Assay for rat Calcium Channel, Type L, Dihydropyridine Site (CaDHPRCh_L) (AID 2283320). The essentials:
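Radioligand binding to dihydropyridine site on rat cortical membranes, filter-based scintillation counting, 1 h after dosing. Screened in duplicate at 25 uM; actives rerun in concentration-response up to 50 uM. Loss of signal versus DMSO baseline.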

Experiment [12] deals with Sodium channel protein type 1 subunit alpha (Rattus norvegicus) (UniProt P04774). Description: NVS_IC_rNaCh_site2: NovaScreen (NVS) Ion Channel Assay for rat Sodium Channel, Site 2 (NaCh) (AID 2283322).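 Further: hit means loss of radioligand binding signal relative to DMSO so AC50 marks displacement.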 The method, boiled down: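 Membranes: rat forebrain. Format: competitive radioligand displacement, filter separation, scintillation readout, 1 h exposure. Primary screen in duplicate at 25 uM; actives retested in concentration series.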

Experiment [13] deals with rat Glutamate, AMPA Site (AMPA), Gria1 (gene 50592) (UniProt P19490). Description: NVS_LGIC_rAMPA: NovaScreen (NVS) Ligand-Gated Ion Channel Assay for rat Glutamate, AMPA Site (AMPA) (AID 2283324). The essentials:
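Rat forebrain membranes; radioligand binding read 1 h after dosing by filtration and scintillation counting. Duplicate single-point screen at 25 uM, then concentration-response to 50 uM for threshold hits (e.g. 30% inhibition); loss of signal vs DMSO.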

The target of experiment [14] is rat Gamma-Aminobutyric Acid Type A Receptor, Non-Selective (GABAR-NonSelective), Gabra1 (gene 29705) (UniProt P62813). Description: NVS_LGIC_rGABAR_NonSelective: NovaScreen (NVS) Ligand-Gated Ion Channel Assay for rat Gamma-Aminobutyric Acid Type A Receptor, Non-Selective (GABAR-NonSelective) (AID 2283326). The essentials: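 Radioligand displacement on rat whole-brain extract, 1 h, filter scintillation readout; signal loss fitted versus DMSO. Primary screen in duplicate at 25 uM; hits (e.g. ≥30% inhibition) retested in concentration-response up to 50 uM.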

The target of experiment [15] is rat Glutamate, NMDA Agonist Site (GluNMDA), Grin1 (gene 24408) (UniProt P35439). In words: NVS_LGIC_rGluNMDA_Agonist: NovaScreen (NVS) Ligand-Gated Ion Channel Assay for rat Glutamate, NMDA Agonist Site (GluNMDA) (AID 2283327). The essentials:
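Rat forebrain membranes, radioligand binding in the agonist-site protocol; 1 h after dosing; filter-based scintillation counting. Single-concentration duplicate screen at 25 uM, then concentration-response up to 50 uM for actives; gain-of-signal vs DMSO.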

The target of experiment [16] is bovine Gamma-Aminobutyric Acid Type A Receptor BDZ, alpha 5 site (GABARa5), GABRA5 (gene 523515) (UniProt Q08E50). In words: NVS_LGIC_bGABARa5: NovaScreen (NVS) Ligand-Gated Ion Channel Assay for bovine Gamma-Aminobutyric Acid Type A Receptor BDZ, alpha 5 site (GABARa5) (AID 2283323). The method, boiled down: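 Radioligand competitive displacement binding on bovine hippocampal membranes, read 1 hr after dosing by filter-based scintillation counting. Primary screen at 25 uM in duplicate; actives (e.g. ≥30% inhibition) then run in concentration-response up to 50 uM.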

Experiment [17] concerns the target human Serotonin, 5-Hydroxytryptamine Receptor 3 (5HT3), HTR3A (gene 3359) (UniProt P46098). In words: NVS_LGIC_h5HT3: NovaScreen (NVS) Ligand-Gated Ion Channel Assay for human Serotonin, 5-Hydroxytryptamine Receptor 3 (5HT3) (AID 2283325). The essentials:
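Radioligand displacement binding to human 5-HT3 from HEK293 membranes, read by filter-based scintillation counting after 1 h. Screen at 25 uM in duplicate; chemicals passing threshold were retested in concentration-response up to 50 uM.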

The target of experiment [18] is human Constitutive Androstane Receptor (CAR), NR1I3 (gene 9970) (UniProt Q14994). In words: NVS_NR_hCAR_Agonist: NovaScreen (NVS) Nuclear Receptor Binding Assay for human Constitutive Androstane Receptor Agonism (CAR) (AID 2283328). The essentials:
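Cell-free TR-FRET binding readout with extracted human CAR protein, read 1 h after dosing. Gain of signal fitted against DMSO baseline. Single-concentration duplicates at 25 uM, then concentration-response up to 50 uM for actives.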

Records with an inconclusive call do not appear. The source made the active and inactive calls. How the source made its calls: active means hit-call score of the fitted dose curve at least 0.9, where 1 is the maximum; inconclusive means response in the unintended direction; inactive means score below 0.9.

Chain of rat Neonicotinoid receptor (NNR), Chrna7 (gene 25302) (Q05941 whole entry, looked up): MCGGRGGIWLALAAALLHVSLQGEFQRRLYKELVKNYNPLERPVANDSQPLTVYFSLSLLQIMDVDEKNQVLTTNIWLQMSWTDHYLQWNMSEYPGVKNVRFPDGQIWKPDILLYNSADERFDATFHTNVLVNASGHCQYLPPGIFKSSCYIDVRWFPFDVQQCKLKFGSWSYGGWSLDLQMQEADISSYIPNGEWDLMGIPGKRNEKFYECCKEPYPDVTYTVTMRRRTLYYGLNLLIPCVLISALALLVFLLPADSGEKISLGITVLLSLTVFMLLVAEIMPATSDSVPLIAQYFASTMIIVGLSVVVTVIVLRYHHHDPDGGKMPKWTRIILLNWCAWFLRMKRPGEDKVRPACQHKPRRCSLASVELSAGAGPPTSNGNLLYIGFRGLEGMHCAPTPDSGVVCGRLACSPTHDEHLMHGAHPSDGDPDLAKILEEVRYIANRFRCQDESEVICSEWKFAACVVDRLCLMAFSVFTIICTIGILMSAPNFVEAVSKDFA
Chain of rat Gamma-Aminobutyric Acid Type A Receptor, Non-Selective (GABAR-NonSelective), Gabra1 (gene 29705) (P62813 whole entry, looked up): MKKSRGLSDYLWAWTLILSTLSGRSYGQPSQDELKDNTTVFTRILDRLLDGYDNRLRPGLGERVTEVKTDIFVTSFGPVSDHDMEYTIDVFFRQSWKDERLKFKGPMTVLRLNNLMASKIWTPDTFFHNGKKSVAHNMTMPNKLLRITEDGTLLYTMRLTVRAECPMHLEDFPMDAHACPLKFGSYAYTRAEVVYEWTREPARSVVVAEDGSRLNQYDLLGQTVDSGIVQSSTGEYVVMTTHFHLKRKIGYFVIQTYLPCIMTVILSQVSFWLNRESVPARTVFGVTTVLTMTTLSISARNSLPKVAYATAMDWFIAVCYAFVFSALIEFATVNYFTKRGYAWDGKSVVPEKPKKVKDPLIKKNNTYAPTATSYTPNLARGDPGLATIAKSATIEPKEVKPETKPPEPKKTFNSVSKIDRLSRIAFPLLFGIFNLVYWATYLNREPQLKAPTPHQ
Chain of rat Neurokinin-1 Receptor (NK1), Tacr1 (gene 24807) (P14600 whole entry, looked up): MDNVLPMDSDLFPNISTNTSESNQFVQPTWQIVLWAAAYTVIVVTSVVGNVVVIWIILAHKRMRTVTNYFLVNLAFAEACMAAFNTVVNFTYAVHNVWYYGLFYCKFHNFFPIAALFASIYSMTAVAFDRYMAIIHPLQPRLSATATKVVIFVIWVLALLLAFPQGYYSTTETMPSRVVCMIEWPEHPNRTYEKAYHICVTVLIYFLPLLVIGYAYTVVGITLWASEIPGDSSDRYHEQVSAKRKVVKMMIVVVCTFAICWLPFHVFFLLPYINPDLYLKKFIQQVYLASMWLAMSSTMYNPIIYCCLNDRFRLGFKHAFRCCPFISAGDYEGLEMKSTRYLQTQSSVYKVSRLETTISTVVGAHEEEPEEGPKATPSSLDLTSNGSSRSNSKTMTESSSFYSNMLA
Chain of rat Opioid Receptor, Non-selective Binding, Oprm1 (gene 25601) (P33535 whole entry, looked up): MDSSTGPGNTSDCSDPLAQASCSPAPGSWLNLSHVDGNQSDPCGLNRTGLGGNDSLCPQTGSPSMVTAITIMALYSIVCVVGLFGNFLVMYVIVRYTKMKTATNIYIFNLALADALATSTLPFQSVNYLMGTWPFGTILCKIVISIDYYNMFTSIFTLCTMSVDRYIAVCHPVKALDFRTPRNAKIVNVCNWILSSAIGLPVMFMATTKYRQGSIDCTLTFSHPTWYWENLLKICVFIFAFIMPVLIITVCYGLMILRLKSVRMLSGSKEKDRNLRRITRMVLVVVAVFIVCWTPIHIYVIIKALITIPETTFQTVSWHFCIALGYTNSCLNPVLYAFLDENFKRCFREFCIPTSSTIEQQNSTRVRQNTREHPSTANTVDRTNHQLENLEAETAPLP
Chain of rat Somatostatin Receptor (SST), Sstr1 (gene 25033) (P28646 whole entry, looked up): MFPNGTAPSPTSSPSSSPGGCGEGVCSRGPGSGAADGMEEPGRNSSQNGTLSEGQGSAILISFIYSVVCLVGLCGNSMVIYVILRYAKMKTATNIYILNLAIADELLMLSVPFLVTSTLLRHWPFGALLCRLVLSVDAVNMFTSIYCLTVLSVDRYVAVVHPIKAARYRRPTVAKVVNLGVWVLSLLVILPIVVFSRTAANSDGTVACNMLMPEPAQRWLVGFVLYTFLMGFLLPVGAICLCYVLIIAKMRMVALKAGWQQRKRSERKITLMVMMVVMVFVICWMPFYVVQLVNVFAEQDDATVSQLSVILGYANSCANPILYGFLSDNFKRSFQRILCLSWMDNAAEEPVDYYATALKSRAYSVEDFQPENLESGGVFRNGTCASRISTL
Chain of Adra2b (gene 24174) (P19328 whole entry, looked up): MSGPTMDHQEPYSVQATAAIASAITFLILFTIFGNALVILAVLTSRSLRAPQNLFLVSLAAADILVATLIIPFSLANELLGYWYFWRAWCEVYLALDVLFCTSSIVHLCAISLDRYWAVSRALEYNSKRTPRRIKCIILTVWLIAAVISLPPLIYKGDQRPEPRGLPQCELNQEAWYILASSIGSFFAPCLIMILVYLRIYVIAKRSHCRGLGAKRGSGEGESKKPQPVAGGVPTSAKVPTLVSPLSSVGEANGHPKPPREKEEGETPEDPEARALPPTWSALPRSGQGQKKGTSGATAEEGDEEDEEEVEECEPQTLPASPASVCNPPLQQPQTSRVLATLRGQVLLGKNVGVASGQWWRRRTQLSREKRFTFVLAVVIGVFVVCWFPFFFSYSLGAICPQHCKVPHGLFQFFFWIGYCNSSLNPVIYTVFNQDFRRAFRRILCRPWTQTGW
Chain of human Constitutive Androstane Receptor (CAR), NR1I3 (gene 9970) (Q14994 whole entry, looked up): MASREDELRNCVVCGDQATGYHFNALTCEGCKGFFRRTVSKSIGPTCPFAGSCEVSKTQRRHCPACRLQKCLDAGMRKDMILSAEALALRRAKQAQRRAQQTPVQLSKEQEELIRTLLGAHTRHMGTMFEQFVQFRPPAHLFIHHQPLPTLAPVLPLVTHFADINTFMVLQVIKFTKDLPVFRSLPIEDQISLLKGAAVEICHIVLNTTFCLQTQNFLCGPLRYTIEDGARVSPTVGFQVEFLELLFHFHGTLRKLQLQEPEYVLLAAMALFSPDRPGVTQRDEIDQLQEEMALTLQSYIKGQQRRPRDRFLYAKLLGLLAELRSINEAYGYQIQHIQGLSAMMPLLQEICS
Chain of rat Opioid Receptor, Non-selective Sodium (Na+) Binding, Oprm1 (gene 25601) (P33535 whole entry, looked up): as the sequence (P33535 whole entry, looked up) above
Chain of bovine Gamma-Aminobutyric Acid Type A Receptor BDZ, alpha 5 site (GABARa5), GABRA5 (gene 523515) (Q08E50 whole entry, looked up): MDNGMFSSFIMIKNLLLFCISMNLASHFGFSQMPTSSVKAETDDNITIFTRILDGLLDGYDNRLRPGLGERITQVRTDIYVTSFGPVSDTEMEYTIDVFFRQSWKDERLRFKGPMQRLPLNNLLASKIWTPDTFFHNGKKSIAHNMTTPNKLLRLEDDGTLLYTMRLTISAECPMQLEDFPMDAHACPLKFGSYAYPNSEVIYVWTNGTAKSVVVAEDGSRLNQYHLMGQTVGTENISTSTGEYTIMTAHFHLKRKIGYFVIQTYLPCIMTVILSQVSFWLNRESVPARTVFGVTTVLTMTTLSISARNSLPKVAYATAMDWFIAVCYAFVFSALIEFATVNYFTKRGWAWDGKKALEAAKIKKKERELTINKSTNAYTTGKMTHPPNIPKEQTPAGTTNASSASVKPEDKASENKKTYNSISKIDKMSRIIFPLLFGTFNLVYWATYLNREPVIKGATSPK
Chain of rat Neurokinin-3 Receptor (NK3), Tacr3 (gene 24808) (P16177 whole entry, looked up): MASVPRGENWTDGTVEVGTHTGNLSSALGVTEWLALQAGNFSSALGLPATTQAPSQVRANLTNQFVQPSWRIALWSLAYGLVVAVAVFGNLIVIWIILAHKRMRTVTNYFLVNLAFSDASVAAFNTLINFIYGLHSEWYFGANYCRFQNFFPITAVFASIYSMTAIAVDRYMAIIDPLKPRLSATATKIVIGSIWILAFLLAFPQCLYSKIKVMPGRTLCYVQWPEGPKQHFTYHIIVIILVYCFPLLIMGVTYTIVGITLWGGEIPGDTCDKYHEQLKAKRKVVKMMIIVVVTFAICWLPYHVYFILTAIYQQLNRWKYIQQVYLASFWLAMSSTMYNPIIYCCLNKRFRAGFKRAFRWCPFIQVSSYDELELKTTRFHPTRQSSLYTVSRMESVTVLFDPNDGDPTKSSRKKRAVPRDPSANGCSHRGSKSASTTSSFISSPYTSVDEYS
Chain of human Serotonin, 5-Hydroxytryptamine Receptor 3 (5HT3), HTR3A (gene 3359) (P46098 whole entry, looked up): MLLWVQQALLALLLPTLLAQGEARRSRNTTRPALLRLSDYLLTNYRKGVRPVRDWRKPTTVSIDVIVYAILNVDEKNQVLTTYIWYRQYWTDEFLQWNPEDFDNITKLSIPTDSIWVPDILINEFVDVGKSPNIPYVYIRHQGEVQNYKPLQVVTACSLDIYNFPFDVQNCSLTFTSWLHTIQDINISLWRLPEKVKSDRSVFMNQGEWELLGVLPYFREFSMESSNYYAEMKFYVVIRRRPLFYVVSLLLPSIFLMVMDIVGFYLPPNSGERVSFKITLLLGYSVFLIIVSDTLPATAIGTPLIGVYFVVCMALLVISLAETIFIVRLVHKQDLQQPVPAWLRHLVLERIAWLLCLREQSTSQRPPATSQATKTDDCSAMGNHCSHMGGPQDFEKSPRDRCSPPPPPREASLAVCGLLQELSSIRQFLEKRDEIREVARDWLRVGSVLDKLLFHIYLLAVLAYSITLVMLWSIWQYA

In the case of `CN(C)C(=O)C1(N2CCCCC2)CCN(CC[C@@]2(c3ccc(Cl)c(Cl)c3)CN(C(=O)c3ccccc3)CCO2)CC1`, the AC50 in [1] is 15.5 µM (active); in experiment [2], 8.86 µM (active); in experiment [3] it was 10.9 µM (active); in experiment [4] it was 0.00216 µM (active); in experiment [5], 3.48 µM (active); in experiment [6], 12.6 µM (active). Moreover, the concentration at half-maximal activity (AC50) in experiment [8] is 38.2 µM (active); in [9] it was 1.73 µM (active); in [11], 0.655 µM (active); in [12] it was 0.822 µM (active); in experiment [13] it was 4.68 µM (active); in [14], 2 µM (active). The concentration at half-maximal activity (AC50) in experiment [15] is 29.3 µM (active). The compound was called inactive in experiment [7] and in experiment [10].
As for `c1ccc(C[n+]2cccc3ccccc32)cc1`, the half-maximal activity concentration (AC50) is 12.2 µM (active) in experiment [2], 25 µM (active) in [7], 14.5 µM (active) in [9] and 10.7 µM (active) in experiment [12]. In addition, the outcome in experiment [3] was inactive.
Take `Cc1oc2c(NC(=O)c3c(Cl)cccc3Cl)cccc2c1C(C)(C)O`: in experiment [3], the result was inactive.
In the case of `CC/C(=C(/CC)c1ccc(O)cc1)c1ccc(O)cc1`, the AC50 in experiment [6] is 25 µM (active).
On to `O=C(O)Cc1cc(I)c(Oc2ccc(O)c(I)c2)c(I)c1`, for which the call in experiment [7] was inactive.
Consider `CCCCCCCCN(C)CCCCCCCC`, for which, in experiment [11], the concentration at half-maximal activity (AC50) was 16.4 µM (active).
For the compound `CC(C)(O)c1ccc(CNC(=O)c2cccnc2Oc2ccc3nonc3c2)cc1`, the compound was classed as inactive in experiment [16] and in experiment [17].
For `Cc1cc2c(cc1C(F)(F)F)N(C(=O)Nc1ccc(Oc3cccnc3C)nc1)CC2`, the half-maximal activity concentration (AC50) in experiment [14] is 8.52 µM (active).
Same read-out and setting: under `OC12N=C(c3ccccc3)SC1Cc1cc(Cl)ccc12` (configuration not stated) stands 2.62 µM (active).
With `O=C1O[C@H]([C@@H](O)CO)C(O)=C1O`, the compound was called inactive in experiment [15].
The same measure, in the same setting: to `O=C(O)Cn1c(=O)n(Cc2ccc(Br)cc2F)c(=O)c2ccc(Cl)cc21` belongs “inactive”.
For `CCCCOC(=O)c1ccc(O)cc1`, in experiment [18], the call was inactive.
`Cc1c2ccccc2c(C)c2c1ccc1ccccc12`: in experiment [18], the outcome was inactive.
